Laboratory results reported in the supplement of paper PMC10127200.
Structures can show the parent of a compound that is named as a salt.

Test system: 786-O
Experiment: Euclidean distance of Cell Painting phenotypic profile (signed KS, 77 features) to DMSO centroid (dimensionless distance); 5 or 10 uM (library dependent); higher = stronger phenotypic change vs DMSO (phenoactivity)
Details: 48 h
Procedure, shortened: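 Phenoactivity is computed as Euclidean distance to the median vehicle profile. The profiles, drawn from 77 Harmony features scored as signed Kolmogorov-Smirnov statistics versus same-plate vehicle wells, were corrected for plate position, correlation-weighted and replicate-averaged at the top dose. Stained cells were imaged confocally at 20X (9 fields/well) after 48 h with library compounds at 10 or 5 uM, 0.1% DMSO final, in five cancer lines and a healthy fibroblast line.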

SMILES | Euclidean distance
CO[C@H]1C[C@@H]2CC[C@@H](C)[C@@](O)(O2)C(=O)C(=O)N2CCCC[C@H]2C(=O)O[C@H]([C@H](C)C[C@@H]2CC[C@H](n3cnnn3)[C@H](OC)C2)CC(=O)[C@H](C)/C=C(\C)[C@@H](O)[C@@H](OC)C(=O)[C@H](C)C[C@H](C)/C=C/C=C/C=C/1C [Zotarolimus(ABT-578)] | 2.27
CO[C@@H](C(=O)N1Cc2[nH]nc(NC(=O)c3ccc(N4CCN(C)CC4)cc3)c2C1)c1ccccc1 | 1.39
CCCCS(=O)(=O)N[C@@H](Cc1ccc(OCCCCC2CCNCC2)cc1)C(=O)O [Tirofiban Hydrochloride] | 1
CCOC(=O)c1ccc(N)cc1 [Benzocaine hydrochloride] | 0.675
CSc1nc2cc(Cl)c(Oc3cccc(Cl)c3Cl)cc2[nH]1 [Triclabendazole] | 1.55
CN[C@@H]1[C@H](O)[C@H](NC)[C@H]2O[C@@]3(O)C(=O)C[C@@H](C)O[C@H]3O[C@@H]2[C@H]1O [Spectinomycin 2HCl] | 1.1
CC(C)/N=c1\cc2n(-c3ccc(Cl)cc3)c3ccccc3nc-2cc1Nc1ccc(Cl)cc1 [Clofazimine] | 1.02
COc1ccc(CNC(=O)Nc2ncc([N+](=O)[O-])s2)cc1 | 0.769
NC(=O)N/N=C/c1ccc([N+](=O)[O-])o1 [Nitrofural] | 1.31
CC(=O)NS(=O)(=O)c1ccc(N)cc1 [Sulfacetamide sodium salt hydrate] | 1.2
CC(=O)NS(=O)(=O)c1ccc(N)cc1 [Sulfacetamide] | 1.08
CCC[C@@H]1C[C@@H](C(=O)N[C@@H]([C@H]2O[C@H](SC)[C@H](O)[C@@H](O)[C@H]2O)[C@H](C)Cl)N(C)C1 [Clindamycin HCl] | 1.06
Cc1cc(NS(=O)(=O)c2ccc(N)cc2)nc(C)n1 [sulfaisodimidine] | 0.897
CO[C@H]1/C=C/O[C@@]2(C)Oc3c(C)c(O)c4c(c3C2=O)C2=NC3(CCN(CC(C)C)CC3)NC2=C(NC(=O)/C(C)=C\C=C\[C@H](C)[C@H](O)[C@@H](C)[C@@H](O)[C@@H](C)[C@H](OC(C)=O)[C@@H]1C)C4=O [Rifabutin] | 1.26
NS(=O)(=O)c1cc(Cl)c(Cl)c(S(N)(=O)=O)c1 [Dichlorphenamide] | 0.93
